Drawing on ChEMBL document CHEMBL1157539, “Thousands of chemical starting points for antimalarial lead identification” (Nature, 2010), this text covers Inhibition for 28 molecules.

Type in all cases: functional
Experiment [1] concerns Plasmodium falciparum. The experiment is described as follows: GSK_TCMDC: Inhibition of Plasmodium falciparum 3D7 in whole red blood cells, using parasite LDH activity as an index of growth. Test compounds present at 2uM.
Experiment [2] concerns Plasmodium falciparum. Briefly: GSK_TCMDC: Inhibition of Plasmodium falciparum Dd2 in whole red blood cells, using parasite LDH activity as an index of growth. Test compounds present at 2uM.
For a further experiment, the system named is HepG2. Briefly: GSK_TCMDC: Percent inhibition of human HepG2 cell line. Test compounds present at 10uM.

On to `CN1CCN(Cc2cccc(Nc3nccc(Nc4ccc(Oc5ccccc5)cc4)n3)c2)CC1`, for which the Inhibition in the experiment with Plasmodium falciparum [1] came to 97%; with Plasmodium falciparum [2] it was 80%; with HepG2, 30%.
For the molecule `COc1ccc2nccc([C@@H](O)CN3CCC(NCc4cc5c(Cl)cccc5[nH]4)CC3)c2c1.O=C(O)C(=O)O`, the Inhibition worked out at 100% with Plasmodium falciparum [1], 74% in the experiment on Plasmodium falciparum [2] and 40% with HepG2.
`CC(CN(C)C)C(=O)Nc1cccc(-c2ccc(-c3nc4ccccc4[nH]3)s2)c1` (centres undefined): the Inhibition in the experiment on Plasmodium falciparum [1] was found to be 100%; in the experiment on Plasmodium falciparum [2] it was 47%; in the experiment with HepG2, 13%.
Regarding `COc1cc(N(Cc2ccccc2C)S(=O)(=O)Cc2ccccc2[N+](=O)[O-])c(OC)cc1Cl`, the Inhibition in the experiment with Plasmodium falciparum [1] worked out at 94%; in the experiment with Plasmodium falciparum [2], 44%; with HepG2, 16%.
Consider `CCc1cn2c3c(cc(C(=O)N[C@@H](Cc4cc(F)cc(F)c4)[C@H](O)CNC4CCCCC4)cc13)N(C)S(=O)(=O)CC2.O=CO`, for which the Inhibition in the experiment with Plasmodium falciparum [1] is 100%; with Plasmodium falciparum [2] it was 99%; with HepG2, 9%.
For `COc1ccc(-c2ccc(CNC(=O)c3ccc(Cl)cc3)c(F)c2)cc1CN1CCCN(C)CC1.O=C(O)C(F)(F)F`, the Inhibition in the experiment with Plasmodium falciparum [1] was determined as 99%; with Plasmodium falciparum [2], 48%; in the experiment on HepG2, 25%.
Turning to `COc1cccc(-c2nn(C)c3sc(C(=O)Nc4cccnc4)cc23)c1`, the Inhibition is listed as 86% in the experiment on Plasmodium falciparum [1], 34% in the experiment on Plasmodium falciparum [2] and 1% with HepG2.
With `CC(=O)N(C)c1cccc(C(=O)Nc2ccc(-c3cccc(-c4nc5cccc(C)c5[nH]4)c3)cc2)c1`, the Inhibition in the experiment on Plasmodium falciparum [1] turned out to be 97%; with Plasmodium falciparum [2], 68%; in the experiment on HepG2, 86%.
As to `COc1cc2c(cc1OC)-c1cc(=Nc3c(C)cc(C)cc3C)n(C)c(=O)n1CC2.Cl`, the figures for the Inhibition in the experiment with Plasmodium falciparum [1], in the experiment on Plasmodium falciparum [2] and with HepG2 were 92%, 29% and 14%, respectively.
As to `O=C(CCCc1ccccc1)Nc1cccc(N2CCC(N3CCN(c4ccccc4O)CC3)CC2)c1`, the Inhibition was 98% in the experiment with Plasmodium falciparum [1], 41% in the experiment with Plasmodium falciparum [2] and 31% in the experiment on HepG2.
With `CC(C)CNCc1ccc(-c2cccc(-c3nc4ccccc4[nH]3)c2)cc1.O=C(O)C(F)(F)F`, the values for the Inhibition in the experiment on Plasmodium falciparum [1], in the experiment on Plasmodium falciparum [2] and in the experiment on HepG2 were 99%, 98% and 53%, respectively.
On to `CN(C)c1cc(C(=O)N[C@@H](Cc2ccccc2)[C@H](O)CNC2CCCCC2)cc2[nH]ccc12.O=CO`, for which the Inhibition came out at 98% with Plasmodium falciparum [1], 97% in the experiment with Plasmodium falciparum [2] and 10% in the experiment on HepG2.
For `CN(C)CC(=O)Nc1ccc(Nc2nccc(NCC(O)c3ccccc3)n2)cc1` (centres undefined), the Inhibition was found to be 95% in the experiment on Plasmodium falciparum [1], 2% in the experiment with Plasmodium falciparum [2] and 0% with HepG2.
As to `Cc1cc(O)c(CN(C)Cc2ccc(N(C)C)cc2)cc1C(C)C`, the Inhibition is recorded as 100% in the experiment with Plasmodium falciparum [1], 98% in the experiment with Plasmodium falciparum [2] and 3% with HepG2.
For the molecule `O=C(CCc1c[nH]cn1)Nc1cccc(-c2ccc(-c3nc4cc(F)ccc4[nH]3)cc2)c1`, the Inhibition amounted to 100% in the experiment on Plasmodium falciparum [1], 79% in the experiment with Plasmodium falciparum [2] and 18% in the experiment on HepG2.
Consider `Cc1ccc(NC(=O)c2c(C)noc2-c2snnc2C)cc1`, for which the Inhibition in the experiment on Plasmodium falciparum [1] was 92%; with Plasmodium falciparum [2] it was 71%; with HepG2, 1%.
Regarding `O=C(Nc1cccc(CN2CCCN(Cc3ccccc3)CC2)c1)c1ccc(-c2ccccc2)cc1.O=C(O)C(F)(F)F`, the Inhibition in the experiment with Plasmodium falciparum [1] came out at 85%; in the experiment with Plasmodium falciparum [2] it was 8%; in the experiment on HepG2, 45%.
For `Cc1noc(=O)c2ccc(NC(=O)C(O)(CSc3ccccc3)CC(C)C)cc12` (centres undefined) the same measures were 99%, 89% and 0%.
The matching figures for `CC(C)(C)CC(C)(C)c1ccc(O)c(CNC2CCCCC2)c1.Cl`: 98%, 99% and 92%.
Turning to `Fc1ccc2[nH]c(-c3ccc(-c4ccc(CNCCN5CCNCC5)cc4)cc3)nc2c1.O=C(O)C(F)(F)F`, the values for the Inhibition with Plasmodium falciparum [1], in the experiment on Plasmodium falciparum [2] and with HepG2 were 96%, 70% and 94%, respectively.
As for `COc1ccc2nccc([C@@H](O)CN3CCC(NC(=O)C(c4ccsc4)N4CCN(c5ccccc5OC)CC4)CC3)c2c1` (some centres undefined), the figures for the Inhibition with Plasmodium falciparum [1], in the experiment with Plasmodium falciparum [2] and with HepG2 were 95%, 50% and 11%, respectively.
The matching figures for `O=C(NCc1ccccc1)NC(CCCN1CCC(Oc2cccc(Cl)c2)CC1)c1ccc(Cl)c(Cl)c1` (centres undefined): 81%, 57% and 15%.
For `Fc1ccc2[nH]c(-c3ccc(-c4ccc(CN5CCN(CCN6CCOCC6)CC5)cc4)cc3)nc2c1.O=C(O)C(F)(F)F` the same measures were 100%, 100% and 38%.
Turning to `O=C(Nc1ccc(-c2ccccc2)cc1)Nc1cccc(Cn2ncc(N3CCCNCC3)c(Cl)c2=O)c1`, the Inhibition in the experiment on Plasmodium falciparum [1] was 100%; in the experiment with Plasmodium falciparum [2] it was 52%; in the experiment with HepG2 it was 14%.
The matching figures for `Cc1ccccc1C1CCN(C2CCC(NC(=O)/C=C/c3cc(C(F)(F)F)ccc3F)CC2)CC1` (centres undefined): 100%, 45% and 56%.
For `Cc1ccc2c(N/N=C/c3cccc([N+](=O)[O-])c3)cc(C)nc2c1`, the values for the Inhibition in the experiment on Plasmodium falciparum [1], in the experiment with Plasmodium falciparum [2] and with HepG2 were 100%, 97% and 33%, respectively.
For `CCn1c(Cc2ccccc2)nnc1Sc1ccc([N+](=O)[O-])c(C#N)c1`, the Inhibition came to 93% in the experiment on Plasmodium falciparum [1], 72% in the experiment on Plasmodium falciparum [2] and 8% in the experiment with HepG2.
For the molecule `Cc1ccc(-c2cc(C(=O)Nc3ccc(S(=O)(=O)N4CCCC(C)C4)cc3)[nH]n2)c(O)c1` (centres undefined), the values for the Inhibition with Plasmodium falciparum [1], with Plasmodium falciparum [2] and with HepG2 were 100%, 99% and 32%, respectively.

The term Inhibition denotes the change of the read-out against control, counted positive when it falls. Read a high Inhibition as a strong effect.
